Measured values published in PubChem BioAssay.
Active and inactive are the calls of the source.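 The calls were made as follows: active = hit in primary screen, with calcium signal over 5 SD above buffer well mean in both duplicates; inactive = the rest.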

Experiment: nonspecific calcium rise without TRPC4 – cell-based, HEK293 mu-opioid receptor line, counter-screen for TRPC4 activator project, confirmation (AID 449723);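 also: counter screen cells carry the mu-opioid receptor alone and lack TRPC4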
Conditions: HEK293 mu-opioid cells, Fluo-4 calcium fluorescence, at 10 µM

| Structure (SMILES) | outcome |
| --- | --- |
| COc1ccc(-n2nc(C(=O)NCC(=O)NCCCN3CC(C)CC(C)C3)c3ccccc3c2=O)cc1Cl (configuration not stated) | inactive |
| Cc1cc(OCC(=O)N(C(C)C)C(C)C)cc(C)c1Br | inactive |
| CCCCCCn1c(N2CCN(c3ccccc3)CC2)nc2c1c(=O)n(C)c(=O)n2C | inactive |
| CCC(=O)NC(C)C(c1cccs1)N1CCN(c2ccccc2)CC1 (configuration not stated) | inactive |
| Cc1ccc(-c2nnc(N3CCC(C)CC3)c3ccccc23)cc1C | inactive |
| Cc1cc(C(C)(C)C)c(O)c(C)c1CC1=NCCN1 | inactive |
| Cc1sc2ncnc(NCC(c3ccccc3)N(C)C)c2c1C (configuration not stated) | inactive |
| O=C(NCc1ccccc1)C1=C[C@H](c2ccc(Br)cc2)C[C@H](OCc2ccc(CO)cc2)O1 | inactive |
| O=C(Nc1ccccc1)C1=C[C@H](C2CCCCC2)C[C@H](OCc2ccc(CO)cc2)O1 | inactive |
| Cc1ccc(S(=O)(=O)N2CCC(N3CCN(C)CC3)CC2)cc1Cl | inactive |
| Cc1cc(OCC(=O)NC2CCCCC2)ccc1Cl | inactive |
| O=[N+]([O-])c1ccc(/C=N/Nc2nc(N3CCCCC3)nc(N3CCCCC3)n2)o1 | inactive |
| Cc1cccc(/C=N/NC(=O)c2cccc(Cl)c2)n1 | inactive |
| S=C(NCCc1ccccn1)NC1CCCCC1 | inactive |
| Cc1cccc(Cc2c(C)nc3c(C(=O)NCc4ccco4)cnn3c2C)c1 | inactive |
| Cc1ccc(Cn2c(=N)c(C(=O)NC3CCCC3)cc3c(=O)n4ccccc4nc32)cc1 | inactive |
| COC(=O)[C@@]12CCCCN1[C@H](c1ccc(-c3cccc(Cl)c3)c(OC)c1)[C@H]1C(=O)N(C)C(=O)[C@H]12 | inactive |
